# Several values for one entry are separate records, joined by “and”; a condition that tells them apart may be missing. Equal entries are not always repeated. Results filed as inconclusive are left out. Activity calls are given as the source filed them. Unless noted, the call rests on the fitted dose curve; in most records, active means well fitted curve in the direction sought with a large enough effect; inconclusive means small, poorly fitted or top-dose-only effect, or another doubt; inactive means no such curve, though single readings can be large; an effect the other way counts as inactive or inconclusive.
# Columns and labels:
# [1] = biological target: Tyrosine-protein kinase Yes (Homo sapiens) (UniProt P07947); experiment: qHTS for small molecule inhibitors of Yes1 kinase: Primary Screen (AID 686947); settings: Yes1 kinase biochemical qHTS inhibition; series mostly up to 76.9 µM; further: nearly all actives have a fitted effect of over 60% in size; further: potency means the concentration at half of the fitted maximal effect
# In short: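 Yes1 (4 nM) preincubated 20 min with compound, then 60 min room-temperature reaction with 0.1 mM ATP and 0.3 mg/mL poly(E4Y) in pH 7.5 Tris, 10 mM MgCl2. ADP measured by ADP-Glo luminescence, normalised to enzyme/no-enzyme controls.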
# [2] = qHTS for small molecule inhibitors of Yes1 kinase: Counter Assay (AID 686950); settings: series mostly up to 76.9 µM;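 further: no kinase present so only ADP-Glo detection of a fixed ADP amount is tested; luminescence from ADP-Glo reporting ADP in a fixed ATP and ADP mixture; 0% = DMSO wells with ATP plus ADP and -100% = ATP-only wells without ADP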
# In short: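 Enzyme-free detection counter-screen: compounds preincubated 20 min in buffer, then 0.08 mM ATP plus 0.02 mM ADP added for 60 min at room temperature; ADP-Glo luminescence. Buffer 50 mM Tris pH 7.5, 10 mM MgCl2, 150 mM NaCl; normalized to ATP+ADP and ATP-only controls.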
# [3] = qHTS Assay for Identifying Gametocytocidal Compounds (AID 743244); further: potency means the concentration at half of the fitted maximal effect;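 on max response: on the % scale 0 is the no-effect control and ±100 the full control effect; actives lower the fluorescent signal which means gametocytes are killed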; settings: P. falciparum 3D7 stage III-V gametocytes, alamarBlue, 72 h; max response: stronger effect = lower value
# In short: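 Viability read-out was resazurin reduction (alamarBlue, 24 h) measured at Ex 525/Em 598 nm. Beforehand, late-stage (III-V) 3D7 P. falciparum gametocytes at 20,000 cells/well were incubated with compound 72 h at 37C under 5% CO2.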
# [4] = qHTS profiling for inhibitors of Plasmodium falciparum (3D7) proliferation (AID 743322; call rule not given here;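 further: infected erythrocytes exposed to compound for 72 h before lysis; 100% = DMSO vehicle wells and 0% = 0.29 µM artemisinin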); settings: P. falciparum 3D7 proliferation; at 28.7 µM (top of the series)
# In short: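 Erythrocytes infected with P. falciparum (0.3% parasitemia, 2.5% hematocrit) incubated with compounds 72 h at 37 C, 5% CO2. Lysis with saponin/Triton buffer containing SYBR Green I, overnight at room temperature in the dark; DNA fluorescence (485/535 nm) normalised to 0.29 uM artemisinin and DMSO.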
# [5] = qHTS profiling for inhibitors of Plasmodium falciparum (DD2) proliferation (AID 743323; call rule not given here); settings: lower = more inhibition; at 28.7 µM (top of the series)
# In short: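 P. falciparum Dd2-infected erythrocytes (0.3% parasitemia, 2.5% hematocrit) exposed 72 h at 37 C, 5% CO2. Lysis with SYBR Green, overnight at room temperature, fluorescence 485/535 nm; normalized to 0.29 uM artemisinin and DMSO.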
# [6] = qHTS profiling for inhibitors of Plasmodium falciparum (HB3) proliferation (AID 743324); settings: Plasmodium falciparum HB3 blood-stage proliferation; at 28.7 µM (top of the series);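 further: 100% = DMSO vehicle wells and 0% = artemisinin-treated control wells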
# In short: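 P. falciparum HB3 grown in erythrocytes (0.3% parasitemia, 2.5% hematocrit final) with compound for 72 h at 37 C, 5% CO2. Parasite DNA detected by SYBR Green after saponin/triton lysis overnight; normalized to 0.29 uM artemisinin and DMSO.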
# [7] = qHTS assay for environmental chemicals that activate the Aryl hydrocarbon Receptor (AhR) signaling pathway (AID 651777); settings: 1A2-DRE human hepatoma cells, luciferase, 24 h; activation: stronger effect = higher value; further: % of control where 0% means no effect; nearly all actives have a fitted effect of over 15% in size
# In short: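 Stable CYP1A2 promoter/DRE-luciferase human hepatoma line treated 24 hr; One-Glo luminescence, 30 min RT.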
# [8] = biological target: Nuclear receptor ROR-gamma (Homo sapiens) (UniProt P51449); experiment: qHTS assay for small molecule antagonists of the retinoid-related orphan receptor gamma (ROR-gamma) signaling pathway (AID 651802); settings: ROR-gamma antagonist cell reporter assay; series mostly up to 92.2 µM; further: potency means the concentration at half of the fitted maximal effect; nearly all actives have a fitted effect of over 60% in size
# In short: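 CHO, TET-inducible ROR + RORE-LUC reporter, 1536-well qHTS. Compound pinned, doxycycline added, 16hr 37C/5% CO2. ONE-Glo, 30 min RT, luminescence; signal drop scored as antagonism.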
# [9] = biological target: Arylsulfatase A (Homo sapiens) (UniProt P15289); experiment: qHTS screen for enhancers of Arylsulfatase A (ASA1): LOPAC Validation Assay (AID 720538); settings: ASA enzyme activity, LOPAC qHTS enhancer assay; series mostly up to 57.5 µM
# In short: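 SV40-transformed fibroblasts from an MLD patient (ASA-I179S) were treated with compound for 48 h at 37 C. They were then lysed with 0.5 mM pNCS substrate (final) for 14 h at room temperature and stopped with NaOH; signal read by fluorescence (Ex 525/Em 598 nm), with increase denoting enhanced activity.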
# [10] = qHTS for compounds that reverse cellular toxicity of Amyloid beta (A-beta) peptide in yeast: LOPAC Validation Assay (AID 720559); settings: yeast expressing A-beta; series mostly up to 46.1 µM;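 further: plate controls were DMSO for no effect and equimolar ferric chloride plus clioquinol rescue for full effect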
# In short: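 Yeast expressing toxic A-beta grown with pinned compounds at 30 C for 48 hr. Growth measured as absorbance at 600 nm; data normalized to DMSO and to an equimolar FeCl3/clioquinol mixture as positive control.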
# [11] = qHTS for Activators of Parkin Expression: LOPAC Validation Assay (NLuc Reporter) (AID 720572;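 further: 0% = DMSO and 100% = positive control compound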); settings: Parkin promoter NanoLuc reporter cells, luminescence; series mostly up to 46.1 µM
# In short: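 Neuronal cells with a Parkin promoter-driven FLuc/NLuc coincidence reporter were treated 24 h at 37 C in 7-point dose response (LOPAC). NLuc luminescence read after FLuc; signals normalized to DMSO and positive control (100%).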
# [12] = qHTS for Activators of Parkin Expression: LOPAC Validation Assay (FLuc Reporter) (AID 720573;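 further: 0% = DMSO and 100% = positive control compounds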); settings: Cell line, PRKN promoter firefly luciferase reporter; series mostly up to 46.1 µM
# In short: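 Neuronal cell line stably expressing FLuc/NLuc coincidence reporter under the Parkin promoter, 1,500 cells/well, dosed 24 h after seeding in 7-point series for 24 h at 37 C. FLuc luminescence read; normalized to DMSO and positive control (100%).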
# [13] = qHTS assay for small molecule agonists of the antioxidant response element (ARE) signaling pathway measured by Nrf2-dependant transcriptional activity (AID 720636; active means well fitted curve in the direction sought with a large enough effect in the repeat runs; an effect the other way counts as inactive or inconclusive;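 further: HepG2 cells with an ARE-driven luciferase reporter; % of control where 0% means no effect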); settings: ARE-luc HepG2, Nrf2 luciferase reporter, 16 h; series mostly up to 92.4 µM
# In short: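 Reporter gene assay, HepG2 ARE-luc: 16 hr compound, 37 C, 5% CO2; read-out luciferase luminescence.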
# [14] = qHTS assay for small molecule antagonists of the retinoid-related orphan receptor gamma (ROR-gamma) signaling pathway - cell viability counter screen (AID 720652; active means well fitted curve in the direction sought with a large enough effect in the repeat runs; an effect the other way counts as inactive or inconclusive;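 further: potency means the concentration at half of the fitted maximal effect; compound exposure lasted 16 hr before ATP read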); settings: RORgamma reporter cell line viability counter screen; series mostly up to 92.2 µM
# In short: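 Luminescence from CellTiter-Glo after 30 min at room temperature reported cellular ATP as the cytotoxicity measure. Cells were the CHO reporter line with doxycycline-induced ROR-gamma expression, exposed to compound for 16 hr at 37 C.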
# [15] = qHTS assay for small molecule agonists of the antioxidant response element (ARE) signaling pathway measured by Nrf2-dependant transcriptional activity - cell viability counter screen (AID 720653; active means well fitted curve in the direction sought with a large enough effect in the repeat runs; an effect the other way counts as inactive or inconclusive; further: on the % scale 0 is the no-effect control and ±100 the full control effect); settings: ARE-bla HepG2 viability, CellTiter-Glo ATP luminescence, 16 h; max response: stronger effect = lower value
# In short: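 ARE-bla HepG2 cells treated with compounds for 16 h at 37C; this counter screen measures viability as intracellular ATP by CellTiter-Glo luminescence after 30 min at room temperature.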
# [16] = biological target: T1, Hexokinase-4 (Homo sapiens) + Glucokinase regulatory protein (Homo sapiens) (UniProt P35557+Q14397); experiment: qHTS assay for inhibitors of recombinant human GCK-GKRP interaction: ADP-Glo assay (AID 743206); settings: ADP-Glo luminescence, 60 min, 0% = vehicle-only wells with enzyme present; series mostly up to 76.9 µM;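 further: plate controls were DMSO plus enzyme for no effect and no enzyme for full effect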
# In short: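 GST-GCK and FLAG-GKRP (15 nM each in the dispensed mix, with 2 uM S6P) react with 0.4 mM ATP and 5 mM glucose (final) in Hepes pH 7.6 for 60 min at room temperature. ADP is measured by ADP-Glo luminescence.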
# [17] = biological target: T1, Hexokinase-4 (Homo sapiens) + Glucokinase regulatory protein (Homo sapiens); experiment: qHTS assay for inhibitors of recombinant human GCK-GKRP interaction: HTRF assay (AID 743207); settings: recombinant GCK-GKRP HTRF binding, 60 min, with sorbitol-6-phosphate; series mostly up to 57.5 µM;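 further: 0% = DMSO with GCK present and -100% = DMSO wells lacking GCK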
# In short: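 HTRF binding of 5 nM GST-GCK and 5 nM FLAG-GKRP with 2 uM S6P in pH 7.1 Hepes buffer (MgCl2, KCl, DTT, Tween 20, BSA). Anti-FLAG XL665 and anti-GST donor added, 60 min at room temperature; 665/615 nm read, normalized to with- and without-GCK controls.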
# [18] = qHTS assay for cell viability of HEK293 cells (AID 743288); settings: ATP luminescence (CellTiter-Glo), 18 h; max response: stronger effect = lower value; further: potency means the concentration at half of the fitted maximal effect; nearly all actives have a fitted effect of over 50% in size
# In short: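 Parental HEK293 cells, 2,000 per well, preincubated at least 5 h at 37 C, then exposed to compounds in DMSO for 18 h at 37 C. Viability by CellTiter-Glo ATP luminescence after 30 min at room temperature.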
# Tyrosine-protein kinase Yes (Homo sapiens), sequence (P07947 whole entry, looked up): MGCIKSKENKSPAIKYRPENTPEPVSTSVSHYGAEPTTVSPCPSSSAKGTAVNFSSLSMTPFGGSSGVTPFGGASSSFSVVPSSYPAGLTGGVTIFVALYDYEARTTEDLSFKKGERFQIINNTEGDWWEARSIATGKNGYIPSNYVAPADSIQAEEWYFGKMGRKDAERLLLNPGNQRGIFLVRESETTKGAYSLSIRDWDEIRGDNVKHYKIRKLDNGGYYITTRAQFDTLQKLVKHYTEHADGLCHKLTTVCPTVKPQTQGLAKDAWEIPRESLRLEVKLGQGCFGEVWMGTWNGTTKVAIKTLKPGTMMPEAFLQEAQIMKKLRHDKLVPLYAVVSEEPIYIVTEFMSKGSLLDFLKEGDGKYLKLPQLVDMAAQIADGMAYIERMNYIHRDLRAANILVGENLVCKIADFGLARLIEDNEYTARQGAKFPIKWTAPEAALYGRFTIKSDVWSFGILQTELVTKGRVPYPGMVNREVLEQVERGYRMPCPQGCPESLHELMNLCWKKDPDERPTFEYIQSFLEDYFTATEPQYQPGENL
# T1 sequence (P35557 whole entry, looked up): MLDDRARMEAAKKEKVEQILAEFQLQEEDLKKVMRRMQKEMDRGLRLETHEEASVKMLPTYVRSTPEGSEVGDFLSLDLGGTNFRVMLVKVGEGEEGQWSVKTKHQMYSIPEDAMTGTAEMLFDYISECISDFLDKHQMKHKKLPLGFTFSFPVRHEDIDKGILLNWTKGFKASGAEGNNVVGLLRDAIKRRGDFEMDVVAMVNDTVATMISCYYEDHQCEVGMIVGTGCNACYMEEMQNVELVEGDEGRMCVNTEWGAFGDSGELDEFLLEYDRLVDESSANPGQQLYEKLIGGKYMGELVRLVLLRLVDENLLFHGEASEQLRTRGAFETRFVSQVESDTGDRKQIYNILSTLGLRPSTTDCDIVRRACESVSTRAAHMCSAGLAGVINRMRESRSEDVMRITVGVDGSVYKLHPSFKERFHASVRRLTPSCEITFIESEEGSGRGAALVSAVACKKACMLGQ
# T1 sequence (Q14397 whole entry, looked up): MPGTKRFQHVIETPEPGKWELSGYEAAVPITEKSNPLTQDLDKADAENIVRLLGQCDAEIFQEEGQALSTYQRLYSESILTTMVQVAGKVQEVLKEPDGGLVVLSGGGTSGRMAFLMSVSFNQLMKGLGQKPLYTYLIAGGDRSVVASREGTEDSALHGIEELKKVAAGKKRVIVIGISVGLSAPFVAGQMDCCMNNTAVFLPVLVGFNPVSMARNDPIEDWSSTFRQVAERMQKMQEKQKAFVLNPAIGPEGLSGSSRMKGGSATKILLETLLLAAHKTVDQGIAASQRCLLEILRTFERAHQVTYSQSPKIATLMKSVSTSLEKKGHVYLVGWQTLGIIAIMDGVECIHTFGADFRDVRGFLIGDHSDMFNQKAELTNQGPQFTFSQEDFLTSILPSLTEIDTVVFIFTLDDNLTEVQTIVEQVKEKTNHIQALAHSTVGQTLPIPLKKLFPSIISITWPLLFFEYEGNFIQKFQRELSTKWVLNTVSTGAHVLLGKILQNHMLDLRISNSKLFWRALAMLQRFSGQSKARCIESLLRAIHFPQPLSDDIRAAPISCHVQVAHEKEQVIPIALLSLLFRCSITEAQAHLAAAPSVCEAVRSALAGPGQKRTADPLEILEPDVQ
# Arylsulfatase A (Homo sapiens), sequence (P15289 whole entry, looked up): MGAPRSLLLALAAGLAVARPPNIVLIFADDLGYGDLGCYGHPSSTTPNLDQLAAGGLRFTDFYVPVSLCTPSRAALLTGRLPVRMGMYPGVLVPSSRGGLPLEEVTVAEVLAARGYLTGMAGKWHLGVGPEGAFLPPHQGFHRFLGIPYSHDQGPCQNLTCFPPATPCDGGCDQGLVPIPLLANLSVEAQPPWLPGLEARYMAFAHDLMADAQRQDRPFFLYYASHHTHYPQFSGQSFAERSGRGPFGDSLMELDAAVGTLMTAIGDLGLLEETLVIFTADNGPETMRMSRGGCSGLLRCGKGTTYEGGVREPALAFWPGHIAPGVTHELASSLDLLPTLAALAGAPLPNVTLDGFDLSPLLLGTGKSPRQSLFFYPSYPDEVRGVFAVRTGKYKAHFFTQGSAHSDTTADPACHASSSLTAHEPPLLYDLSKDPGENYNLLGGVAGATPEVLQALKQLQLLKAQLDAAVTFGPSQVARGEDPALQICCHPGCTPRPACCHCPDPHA
# Nuclear receptor ROR-gamma (Homo sapiens), sequence (P51449 whole entry, looked up): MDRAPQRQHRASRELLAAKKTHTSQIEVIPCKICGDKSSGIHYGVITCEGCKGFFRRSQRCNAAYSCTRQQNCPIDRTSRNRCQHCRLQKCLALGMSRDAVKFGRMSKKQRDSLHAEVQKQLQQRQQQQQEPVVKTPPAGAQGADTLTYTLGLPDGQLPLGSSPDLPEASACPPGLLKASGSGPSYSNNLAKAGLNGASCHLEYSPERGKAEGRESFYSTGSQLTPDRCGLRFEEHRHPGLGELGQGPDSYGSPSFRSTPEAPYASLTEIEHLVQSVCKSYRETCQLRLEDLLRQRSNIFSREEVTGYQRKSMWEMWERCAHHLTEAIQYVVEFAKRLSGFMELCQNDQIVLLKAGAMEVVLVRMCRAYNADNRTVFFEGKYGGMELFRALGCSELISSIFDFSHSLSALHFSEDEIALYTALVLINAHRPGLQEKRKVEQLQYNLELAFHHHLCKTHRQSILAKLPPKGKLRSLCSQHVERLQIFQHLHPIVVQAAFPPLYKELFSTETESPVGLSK
compound,measurement,setting,value
O=C(O)c1ccc(-c2cc3cccnc3c(-c3ccc4nonc4c3)n2)cc1,Potency,[1],inactive
same,outcome,[2],inactive
same,max response,[3],33.8% (inactive)
same,remaining parasite growth % (stronger effect = lower value),[4],98.1%
same,"activity, percent of control",[5],92.9%
same,"remaining proliferation (% of control), lower = more inhibition",[6],93.9%
CC/C(=C(\c1ccccc1)c1ccc(OCCN(C)C)cc1)c1ccccc1,activation,[7],-5.69% (inactive) and -2.28% (inactive)
same,Potency,[8],29.8 µM (active)
same,Potency,[1],inactive
same,outcome,[2],inactive
same,outcome,[9],inactive; inhibitor; fitted 5.3582 uM
same,outcome,[10],inactive
same,Potency,[11],inactive
same,Potency,[12],inactive
same,Potency,[13],inactive
same,Potency,[14],66.8 µM (active)
same,max response,[15],-20.9% (inactive)
same,outcome,[16],inactive
same,outcome,[17],inactive
same,max response,[3],10% (inactive)
same,Potency,[18],70.8 µM (active)
N#Cc1ccc(NC(=O)Nc2ccccc2Br)c2n[nH]nc12,outcome,[2],inactive
same,max response,[3],26.2% (inactive)
same,remaining parasite growth % (stronger effect = lower value),[4],66.9%
same,"activity, percent of control",[5],69.6%
same,"remaining proliferation (% of control), lower = more inhibition",[6],37.3%
Cc1nc(N)sc1-c1ccnc(Nc2ccc(N3CCOCC3)cc2)n1,Potency,[1],0.308 µM (active)
same,outcome,[2],inactive
same,max response,[3],-1.3% (inactive)
same,remaining parasite growth % (stronger effect = lower value),[4],2.54%
same,"activity, percent of control",[5],7.68%
same,"remaining proliferation (% of control), lower = more inhibition",[6],10.5%
CC(C)(C)COc1ccc(-n2cc(C(=O)O)cn2)cc1C#N,Potency,[1],inactive
same,outcome,[2],inactive
same,max response,[3],54.6% (inactive)
same,remaining parasite growth % (stronger effect = lower value),[4],28.3%
same,"activity, percent of control",[5],88.8%
same,"remaining proliferation (% of control), lower = more inhibition",[6],91.7%
COc1cc2ncnc(-n3nc(-c4ccccn4)nc3N)c2cc1OC,Potency,[1],2.74 µM (active)
same,outcome,[2],inactive
same,remaining parasite growth % (stronger effect = lower value),[4],68.8%
same,"activity, percent of control",[5],96.4%
same,"remaining proliferation (% of control), lower = more inhibition",[6],74%
CO[C@H]1C=CC=C(C)C(=O)NC2=CC(=O)C(NCCN(C)C)=C(C[C@@H](C)C[C@H](OC)[C@@H](O)[C@@H](C)C=C(C)[C@@H]1OC(N)=O)C2=O,Potency,[1],inactive
same,outcome,[2],inactive
same,remaining parasite growth % (stronger effect = lower value),[4],-0.553%
same,"activity, percent of control",[5],-0.115%
same,"remaining proliferation (% of control), lower = more inhibition",[6],-2.33%
CN(C)Cc1ccc(-c2nc3cccc4c3n2CCNC4=O)cc1,Potency,[1],13.7 µM (active)
same,outcome,[2],inactive
same,max response,[3],13% (inactive)
same,remaining parasite growth % (stronger effect = lower value),[4],86.1%
same,"activity, percent of control",[5],90%
same,"remaining proliferation (% of control), lower = more inhibition",[6],94%
CC(C)(C(=O)NCC(F)(F)C(F)(F)F)C(=O)N[C@@H]1C(=O)Nc2ccccc2-c2ccccc21,Potency,[1],inactive
same,outcome,[2],inactive
same,max response,[3],8.7% (inactive)
same,remaining parasite growth % (stronger effect = lower value),[4],5.09%
same,"activity, percent of control",[5],4.91%
same,"remaining proliferation (% of control), lower = more inhibition",[6],-0.0337%
CCOc1ccc(Nc2nc(-c3c(C)nc4ccccn34)cs2)cc1,Potency,[1],inactive
same,outcome,[2],inactive
same,remaining parasite growth % (stronger effect = lower value),[4],2.43%
same,"activity, percent of control",[5],5.76%
same,"remaining proliferation (% of control), lower = more inhibition",[6],7.43%
O=C(Nc1ccccc1-c1cn2c(CN3CCNCC3)csc2n1)c1cnc2ccccc2n1,Potency,[1],inactive
same,outcome,[2],inactive
same,Potency,[3],3.72 µM (active)
same,remaining parasite growth % (stronger effect = lower value),[4],-2.01% and -0.108%
same,"activity, percent of control",[5],-0.76% and -0.434%
same,"remaining proliferation (% of control), lower = more inhibition",[6],-2.58% and -1.42%
CO[C@@H](C(=O)N1Cc2[nH]nc(NC(=O)c3ccc(N4CCN(C)CC4)cc3)c2C1)c1ccccc1,outcome,[2],inactive
same,remaining parasite growth % (stronger effect = lower value),[4],5.46%
same,"activity, percent of control",[5],24.6%
same,"remaining proliferation (% of control), lower = more inhibition",[6],7.25%
NC(CO)(CO)CCc1ccc(Sc2cccc(OCc3ccccc3)c2)cc1Cl,outcome,[2],inactive
same,remaining parasite growth % (stronger effect = lower value),[4],-0.423%
same,"activity, percent of control",[5],1.55%
same,"remaining proliferation (% of control), lower = more inhibition",[6],-1.39%
Cc1ccc(F)c(NC(=O)Nc2ccc(-c3cccc4[nH]nc(N)c34)cc2)c1,outcome,[2],inactive
same,max response,[3],19.5% (inactive)
same,remaining parasite growth % (stronger effect = lower value),[4],81.3%
same,"activity, percent of control",[5],67.8%
same,"remaining proliferation (% of control), lower = more inhibition",[6],23.1%
CC(C)C(=O)Nc1ncc(-c2cc(C(F)F)nn2-c2c(Cl)cccc2Cl)s1,Potency,[1],27.4 µM (active)
same,outcome,[2],inactive
same,max response,[3],17% (inactive)
same,remaining parasite growth % (stronger effect = lower value),[4],0.0648%
same,"activity, percent of control",[5],-0.314%
same,"remaining proliferation (% of control), lower = more inhibition",[6],-0.0078%

# Reference: PubChem BioAssay (NCATS)
